TWEAK Fn14 block: inhibitors of TWEAK-Fn14 signaling, primary screen, luciferase reporter cells, uHTS; inhibition, % at 10 µM; TWEAK-stimulated Fn14 reporter cells, luciferase luminescence, 8 h; actives 2% (n = 360,000); in the data active = inhibition above about 50%
CF NFkB inh: inhibitors of PAF-induced NF-kB signaling, primary screen, cell-based, GFP fluorescence, uHTS; KKLEB NF-kB-GFP reporter, GFP fluorescence overnight; inhibition, % at 5 µM; actives 0.86% (n = 360,000);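 active = at least 50% inhibition at 5 µM, scaled per plate between neutral and stimulator controls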;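 note: PAF is a Pseudomonas aeruginosa culture filtrate used as stimulus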
iPSC survival up: enhancers of single-cell hiPSC survival, primary screen, ATPlite luminescence. 100% = ROCK inhibitor wells, 0% = DMSO. survival enhancement, % at 20 µM. actives 0.044% (n = 360,000). AID 602274, 2012; in the data active = survival enhancement above about 18%;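 note: cells exposed to compounds for 16 hours before the ATP read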
LGR2 antag: inhibitors of bursicon-induced LGR2 CRE-luciferase signal, primary screen, cell-based, HEK293, CRE-luciferase reporter, bursicon stimulation. inhibition, % at 9.99 µM. Drosophila bursicon receptor LGR2 (rickets). AID 720647, 2013. actives 0.35% (n = 380,000). bursicon-stimulated, 4 h;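 active = drop in luminescence signal, shown as inhibition above about 50% in the replicate tests, limit read from the data, passing the limit was not always enough; inconclusive = probably only some replicates passing the limit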;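 note: agonist challenge used bursicon conditioned medium at about half maximal strength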
HIF-2a block: HIF-2a reporter inhibitors, primary screen, luminescence, 786-0 RCC cells; inhibition, % at 18.8 µM; 786-0 RCC cells HIF-2a reporter, luciferase luminescence, overnight; actives 0.72% (n = 360,000); AID 624352, 2012;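 active = inhibition of the luminescence signal of 40% or more relative to plate controls, in a single-dose primary screen at 18.75 µM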
KKLEB cytotox: cytotoxicity in KKLEB CF airway cells, primary screen, cytotoxicity control for CF NF-kB inhibitor project, cell-based, uHTS, fluorescence assay plates | KKLEB CF airway cells viability, ATPlite luminescence, overnight; active compounds read low; cells stimulated with P. aeruginosa culture filtrate | AID 602141, 2011 | actives 0.36% (n = 360,000) | activity change (cytotoxicity), % at 5 µM;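 active = corrected activity change at or below -50% at 5 µM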
CF NFkB conf: inhibitors of PAF-induced NF-kB signaling, retest, confirmation, cell-based, GFP fluorescence, single concentration; KKLEB CF airway cells, overnight; shares compounds with CF NFkB inh; actives 64% (n = 1,300); inhibition, % at 5 µM; in the data active = inhibition above about 40%;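 note: stimulus PAF is a Pseudomonas aeruginosa filtrate and not platelet activating factor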
Mdm2 MdmX conf: retested Mdm2-MdmX interaction blockers, confirmation, cell-based, luminescence, single concentration, set 2. shares compounds with HIF-2a block. SaOS-2 split-luciferase Mdm2/MdmX complementation. inhibition, % at 8 µM. actives 99% (n = 740). AID 504601, 2011;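 active = mean inhibition of the luminescence signal across two replicates at or above 26 percent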
Target sequence (O15151 whole entry, looked up): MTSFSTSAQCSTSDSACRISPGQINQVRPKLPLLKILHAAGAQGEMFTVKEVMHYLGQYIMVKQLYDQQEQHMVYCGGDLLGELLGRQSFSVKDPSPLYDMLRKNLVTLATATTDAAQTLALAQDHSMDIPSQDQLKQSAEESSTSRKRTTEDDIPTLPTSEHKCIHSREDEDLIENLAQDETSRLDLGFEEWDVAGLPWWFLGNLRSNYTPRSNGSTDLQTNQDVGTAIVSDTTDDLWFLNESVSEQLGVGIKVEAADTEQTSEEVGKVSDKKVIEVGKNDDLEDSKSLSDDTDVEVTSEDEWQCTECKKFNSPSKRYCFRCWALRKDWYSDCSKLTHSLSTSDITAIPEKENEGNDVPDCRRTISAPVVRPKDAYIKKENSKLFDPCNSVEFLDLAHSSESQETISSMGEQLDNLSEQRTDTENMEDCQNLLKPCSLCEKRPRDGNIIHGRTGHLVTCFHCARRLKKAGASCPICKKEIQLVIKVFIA
Target sequence (Q00987 whole entry, looked up): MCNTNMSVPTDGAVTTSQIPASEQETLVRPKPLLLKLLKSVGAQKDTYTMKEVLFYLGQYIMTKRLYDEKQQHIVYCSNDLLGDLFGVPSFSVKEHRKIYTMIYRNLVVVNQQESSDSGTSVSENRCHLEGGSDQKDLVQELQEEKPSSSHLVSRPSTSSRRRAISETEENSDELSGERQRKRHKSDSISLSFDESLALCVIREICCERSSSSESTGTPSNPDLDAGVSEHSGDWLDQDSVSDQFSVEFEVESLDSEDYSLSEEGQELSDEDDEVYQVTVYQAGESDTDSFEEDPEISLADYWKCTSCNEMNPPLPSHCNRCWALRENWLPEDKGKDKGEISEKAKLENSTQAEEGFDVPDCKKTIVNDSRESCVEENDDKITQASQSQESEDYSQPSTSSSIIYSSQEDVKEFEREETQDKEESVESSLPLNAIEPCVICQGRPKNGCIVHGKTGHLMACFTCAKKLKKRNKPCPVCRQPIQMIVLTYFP
HIF-2a inh conf: HIF-2a reporter inhibitor retest, confirmation, luminescence, 786-0 RCC cells; shares compounds with HIF-2a block; HIF-2a luciferase reporter luminescence, overnight; inhibition, % at 18.8 µM; actives 56% (n = 1,800); AID 651580, 2012;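 active = mean inhibition across four replicates of at least 40 percent at the single tested concentration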
HIF-1a counter: HIF-1a luciferase reporter signal reduction – MiaPaCa-2 cells, single concentration, counter-screen for HIF-2a inhibitor project, confirmation; shares compounds with HIF-2a block; MiaPaCa-2 HIF-1a luciferase reporter, desferoxamine, overnight; inhibition, % at 18.8 µM; actives 72% (n = 1,800); AID 651589, 2012;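 active = mean inhibition of the reporter signal across four replicates at the single tested dose of 50% or more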
A number is an active result; i = inactive; ? = inconclusive; nt = not tested or not shown. Only some compounds are listed: those with a hit (about 2.3% of all), similar ones and a draw of the others.

SMILES	TWEAK Fn14 block	CF NFkB inh	iPSC survival up	LGR2 antag	HIF-2a block	KKLEB cytotox	CF NFkB conf	HIF-2a inh conf	HIF-1a counter	others
O=C(Cn1ncc(Cl)c(Cl)c1=O)c1ccc2c(c1)OCCO2	101	79	i	?	81	i	i	i	103	Mdm2 MdmX conf=103
C[C@@H]1CN([C@@H](C)CO)C(=O)Cc2cc(NC(=O)Nc3ccccc3)ccc2O[C@@H]1CN(C)C(=O)Nc1ccc(F)cc1	nt	nt	nt	i	nt	nt	nt	nt	nt
Cc1ccc(S(=O)(=O)Nc2cccc3c2O[C@@H](CN(C)Cc2ccccc2)[C@H](C)CN([C@H](C)CO)C3=O)cc1	nt	nt	nt	i	nt	nt	nt	nt	nt
Cn1ncc2c(O/N=C(\N)c3ccc(C(C)(C)C)cc3)ncnc21	100	58	i	nt	93	i	88	98	i	Mdm2 MdmX conf=103
COc1ccc(-c2cc(-c3nc4ccccn4c3NCc3ccccc3)ccc2OC)cc1	i	71	i	100	i	i	97	nt	nt	Mdm2 MdmX conf=102
CCc1ccccc1NC(=O)CN(C)C(=O)Cn1ncc(Cl)c(Cl)c1=O	93	52	i	nt	98	i	56	i	106
COc1ccc(NC(=O)N(C)C[C@@H]2Oc3ccc(NS(=O)(=O)c4c(C)noc4C)cc3CC(=O)N([C@@H](C)CO)C[C@H]2C)cc1	nt	nt	nt	i	nt	nt	nt	nt	nt
CCCN1[C@H](C(=O)N[C@@H](C)c2ccccc2)[C@@H](CO)[C@@H]2Cn3c(ccc(-c4ccccc4)c3=O)[C@@H]21	nt	nt	nt	i	nt	nt	nt	nt	nt
OCC1(CCCc2ccccc2)CCN(C2CCSCC2)CC1	i	i	i	i	i	i	nt	nt	nt
O=C(Nc1ccc2c(c1)OCO2)N[C@H]1C=C[C@@H](CC(=O)N2CCN(c3ccccc3)CC2)O[C@H]1CO	nt	nt	nt	i	nt	nt	nt	nt	nt
CC1=CC(C)(C)Nc2ccc(OC(=O)CN3C(=O)c4ccccc4C3=O)cc21	89	51	i	nt	88	i	i	88	96
FC(F)(F)c1nnc2c(Sc3ccc(Cl)cc3)nc3ccccc3n12	61	104	i	nt	41	i	101	i	i
COc1ccccc1-c1cc(C(F)(F)F)nc(S(C)(=O)=O)n1	i	69	i	nt	78	i	40	68	105	Mdm2 MdmX conf=102
O=C(C[C@@H]1C[C@H]2c3cc(NS(=O)(=O)c4ccc(F)cc4)ccc3O[C@H]2[C@H](CO)O1)NCC1CC1	nt	nt	nt	i	nt	nt	nt	nt	nt
O=C(Cn1ncc(Cl)c(Cl)c1=O)Nc1ccc2c(c1)OCO2	75	64	i	i	95	i	i	i	104	Mdm2 MdmX conf=103
COc1ccc(-c2ccc3c(c2)[C@H]2[C@H](CCN2S(=O)(=O)c2ccccc2C)[C@H](CO)N3C)cc1	nt	nt	nt	i	nt	nt	nt	nt	nt
O=C(Nc1ccc(S(=O)(=O)N2CCCCCC2)cc1)c1[nH]ncc1[N+](=O)[O-]	i	70	i	i	40	i	i	74	88
O=C(Nc1ccc2c(c1)[C@@H]1C[C@H](CC(=O)N3CCOCC3)O[C@H](CO)[C@@H]1O2)c1cccnc1	nt	nt	nt	i	nt	nt	nt	nt	nt
COc1ccccc1-c1cnc2c(c1)C(=O)N([C@H](C)CO)C[C@@H](C)[C@H](CN(C)C(=O)c1ccncc1)O2	nt	nt	nt	i	nt	nt	nt	nt	nt
CCOc1cc(/C=N/NC(=O)CN2CCOCC2)ccc1OCc1ccccc1	i	i	i	i	i	i	nt	nt	nt
C[C@@H]1CN([C@H](C)CO)C(=O)Cc2cc(NC(=O)Nc3ccccc3)ccc2O[C@H]1CN(C)C(=O)Nc1cccc2ccccc12	nt	nt	nt	i	nt	nt	nt	nt	nt
CCC(=O)N1[C@@H]2c3ccc(-c4ccncc4)c(=O)n3C[C@@H]2[C@@H](CO)[C@@H]1C(=O)Nc1ccccc1	nt	nt	nt	i	nt	nt	nt	nt	nt

High-throughput results deposited in PubChem BioAssay by several laboratories.
